Laboratory results: the supplement of paper PMC10849652
About 7,900 targets were measured; listed, in parts, are those with a hit and a random draw of the rest. About 0.6% of all pairs of compound and target were hits.

Compound: c1cc(OCCN2CCCCC2)cc(-c2n[nH]c3ccc(-c4nnc[nH]4)cc23)c1
Test: log2 fold change, soluble protein after heating vs DMSO (PISA); higher = thermal stabilisation; K562 cells, 10 uM, 30 min; active = over 0.2 and 3.5 SD of the protein, either way, in both replicates (recomputed)
Outline: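 K562 cells (2×10^6 cells/mL) were treated with 10 μM compound for 30 min, and aliquots were heated for 3 min over 48°C-58°C. Pooled aliquots were extracted in PBS with 0.5% NP-40 at 4°C, and the supernatant after 21,000xg for 90 min was measured by TMTpro 16plex LC-MS/MS with channel sums equalised. Reported thermal stability, relative to control samples and from duplicates, is a log2 fold change.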

Chain of UniProt P25774 (P25774 whole entry, looked up): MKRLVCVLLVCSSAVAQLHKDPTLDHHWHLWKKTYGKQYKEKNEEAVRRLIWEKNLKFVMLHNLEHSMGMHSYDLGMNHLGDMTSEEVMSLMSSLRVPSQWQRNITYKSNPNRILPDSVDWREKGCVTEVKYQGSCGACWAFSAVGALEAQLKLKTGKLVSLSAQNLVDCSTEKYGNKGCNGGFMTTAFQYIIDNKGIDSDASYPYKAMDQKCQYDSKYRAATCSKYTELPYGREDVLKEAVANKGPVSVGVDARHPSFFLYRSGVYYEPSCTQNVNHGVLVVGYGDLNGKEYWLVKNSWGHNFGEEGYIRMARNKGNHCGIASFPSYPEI
Chain of UniProt P32519 (P32519 whole entry, looked up): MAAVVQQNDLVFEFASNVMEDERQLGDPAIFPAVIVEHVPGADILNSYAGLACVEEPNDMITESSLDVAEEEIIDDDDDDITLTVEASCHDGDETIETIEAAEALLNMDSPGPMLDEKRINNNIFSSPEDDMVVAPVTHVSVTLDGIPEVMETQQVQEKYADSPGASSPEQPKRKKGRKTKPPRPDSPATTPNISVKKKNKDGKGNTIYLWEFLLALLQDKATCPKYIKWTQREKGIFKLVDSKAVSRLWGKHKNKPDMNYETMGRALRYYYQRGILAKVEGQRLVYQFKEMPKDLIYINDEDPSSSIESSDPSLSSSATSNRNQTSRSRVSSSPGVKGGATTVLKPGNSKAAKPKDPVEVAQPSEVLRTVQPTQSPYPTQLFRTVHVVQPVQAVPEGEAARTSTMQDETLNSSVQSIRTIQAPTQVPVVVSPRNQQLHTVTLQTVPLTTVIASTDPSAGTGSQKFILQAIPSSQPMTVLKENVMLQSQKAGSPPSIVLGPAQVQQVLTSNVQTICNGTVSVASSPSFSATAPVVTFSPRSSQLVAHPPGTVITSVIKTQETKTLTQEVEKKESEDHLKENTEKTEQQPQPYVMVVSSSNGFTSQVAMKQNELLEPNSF
Chain of UniProt Q2TBE0 (Q2TBE0 whole entry, looked up): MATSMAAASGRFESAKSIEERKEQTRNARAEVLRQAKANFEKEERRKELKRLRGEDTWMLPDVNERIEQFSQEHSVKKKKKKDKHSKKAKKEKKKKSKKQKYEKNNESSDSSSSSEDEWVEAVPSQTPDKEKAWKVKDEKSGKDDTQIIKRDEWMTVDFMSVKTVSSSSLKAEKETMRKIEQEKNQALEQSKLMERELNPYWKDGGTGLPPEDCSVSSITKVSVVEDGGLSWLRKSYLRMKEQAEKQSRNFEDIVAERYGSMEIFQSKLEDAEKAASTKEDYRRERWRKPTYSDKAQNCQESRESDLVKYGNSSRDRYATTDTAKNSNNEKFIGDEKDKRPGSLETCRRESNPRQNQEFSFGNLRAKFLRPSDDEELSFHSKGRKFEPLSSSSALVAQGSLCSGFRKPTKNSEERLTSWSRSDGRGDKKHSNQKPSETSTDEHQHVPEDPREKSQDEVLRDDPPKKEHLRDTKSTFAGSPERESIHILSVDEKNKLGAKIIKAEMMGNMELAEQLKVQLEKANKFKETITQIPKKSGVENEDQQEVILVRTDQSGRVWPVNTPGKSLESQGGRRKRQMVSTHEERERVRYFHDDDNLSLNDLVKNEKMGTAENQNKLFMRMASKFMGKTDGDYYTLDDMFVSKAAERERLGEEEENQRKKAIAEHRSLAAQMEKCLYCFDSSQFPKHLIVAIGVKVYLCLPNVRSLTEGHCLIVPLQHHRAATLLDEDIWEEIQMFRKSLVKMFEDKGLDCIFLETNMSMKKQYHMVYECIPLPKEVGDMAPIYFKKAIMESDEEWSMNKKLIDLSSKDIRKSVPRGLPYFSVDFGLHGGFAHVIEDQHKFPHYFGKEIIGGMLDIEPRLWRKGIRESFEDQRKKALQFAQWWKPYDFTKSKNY
Chain of UniProt Q8WYA6 (Q8WYA6 whole entry, looked up): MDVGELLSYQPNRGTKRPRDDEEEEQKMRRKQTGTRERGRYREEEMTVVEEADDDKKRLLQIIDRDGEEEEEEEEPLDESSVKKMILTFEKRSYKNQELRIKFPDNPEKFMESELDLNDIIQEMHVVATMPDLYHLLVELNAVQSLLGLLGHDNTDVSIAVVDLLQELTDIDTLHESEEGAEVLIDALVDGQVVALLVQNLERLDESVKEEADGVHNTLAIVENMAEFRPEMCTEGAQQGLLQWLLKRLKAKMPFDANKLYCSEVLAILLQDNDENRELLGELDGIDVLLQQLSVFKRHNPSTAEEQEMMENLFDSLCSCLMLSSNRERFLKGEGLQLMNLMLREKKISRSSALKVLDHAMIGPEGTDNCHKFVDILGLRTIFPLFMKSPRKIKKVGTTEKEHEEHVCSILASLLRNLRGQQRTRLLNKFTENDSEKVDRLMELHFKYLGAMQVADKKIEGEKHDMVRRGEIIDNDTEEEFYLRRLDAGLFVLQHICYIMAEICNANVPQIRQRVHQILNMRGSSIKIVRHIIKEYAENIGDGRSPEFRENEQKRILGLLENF
Chain of UniProt Q86YN1 (Q86YN1 whole entry, looked up): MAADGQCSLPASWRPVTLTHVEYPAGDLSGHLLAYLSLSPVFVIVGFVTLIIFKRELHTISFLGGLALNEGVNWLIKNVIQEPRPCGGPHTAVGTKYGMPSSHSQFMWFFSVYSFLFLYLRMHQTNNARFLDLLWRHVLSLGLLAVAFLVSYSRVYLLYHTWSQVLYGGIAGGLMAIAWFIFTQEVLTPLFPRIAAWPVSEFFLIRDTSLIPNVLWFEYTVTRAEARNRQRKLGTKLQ
Chain of UniProt P50570 (P50570 whole entry, looked up): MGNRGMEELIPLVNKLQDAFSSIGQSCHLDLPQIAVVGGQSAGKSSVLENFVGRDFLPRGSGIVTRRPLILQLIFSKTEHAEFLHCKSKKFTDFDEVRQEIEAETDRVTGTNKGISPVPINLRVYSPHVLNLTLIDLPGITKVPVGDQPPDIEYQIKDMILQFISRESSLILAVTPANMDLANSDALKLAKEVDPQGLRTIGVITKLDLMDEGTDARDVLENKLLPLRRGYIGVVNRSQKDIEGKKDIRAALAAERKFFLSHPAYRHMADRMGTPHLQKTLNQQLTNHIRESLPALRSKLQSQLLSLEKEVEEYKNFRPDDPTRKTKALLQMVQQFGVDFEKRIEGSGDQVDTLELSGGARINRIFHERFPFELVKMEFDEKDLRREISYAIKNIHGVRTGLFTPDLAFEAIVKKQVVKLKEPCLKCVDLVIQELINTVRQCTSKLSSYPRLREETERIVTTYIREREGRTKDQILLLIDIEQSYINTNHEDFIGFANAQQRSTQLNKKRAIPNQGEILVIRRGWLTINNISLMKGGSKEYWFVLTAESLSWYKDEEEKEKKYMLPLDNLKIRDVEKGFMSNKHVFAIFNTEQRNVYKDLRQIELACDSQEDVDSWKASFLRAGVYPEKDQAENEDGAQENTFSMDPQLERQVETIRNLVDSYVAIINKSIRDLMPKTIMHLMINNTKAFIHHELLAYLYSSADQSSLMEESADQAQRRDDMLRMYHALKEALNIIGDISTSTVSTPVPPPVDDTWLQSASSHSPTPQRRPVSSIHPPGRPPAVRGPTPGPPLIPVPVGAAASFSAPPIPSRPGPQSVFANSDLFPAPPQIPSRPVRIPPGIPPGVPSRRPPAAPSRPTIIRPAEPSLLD
Chain of UniProt Q07973 (Q07973 whole entry, looked up): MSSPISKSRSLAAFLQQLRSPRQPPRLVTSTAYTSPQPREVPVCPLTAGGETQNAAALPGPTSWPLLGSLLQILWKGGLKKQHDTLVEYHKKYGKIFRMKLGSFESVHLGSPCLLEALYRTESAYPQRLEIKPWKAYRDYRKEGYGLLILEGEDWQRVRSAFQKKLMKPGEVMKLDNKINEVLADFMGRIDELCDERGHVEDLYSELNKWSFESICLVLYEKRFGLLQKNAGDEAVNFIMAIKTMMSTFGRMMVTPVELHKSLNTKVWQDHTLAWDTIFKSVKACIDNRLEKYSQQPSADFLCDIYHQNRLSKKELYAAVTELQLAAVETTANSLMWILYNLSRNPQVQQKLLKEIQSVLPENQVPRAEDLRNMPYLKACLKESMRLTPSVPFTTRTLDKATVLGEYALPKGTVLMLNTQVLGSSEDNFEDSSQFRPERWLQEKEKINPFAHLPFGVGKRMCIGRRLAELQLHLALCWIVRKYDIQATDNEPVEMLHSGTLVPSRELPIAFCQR
Chain of UniProt Q6P3W2 (Q6P3W2 whole entry, looked up): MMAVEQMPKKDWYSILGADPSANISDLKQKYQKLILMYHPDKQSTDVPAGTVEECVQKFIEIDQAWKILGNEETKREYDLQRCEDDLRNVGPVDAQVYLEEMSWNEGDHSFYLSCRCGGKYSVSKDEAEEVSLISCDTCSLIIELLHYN
Chain of UniProt P80370 (P80370 whole entry, looked up): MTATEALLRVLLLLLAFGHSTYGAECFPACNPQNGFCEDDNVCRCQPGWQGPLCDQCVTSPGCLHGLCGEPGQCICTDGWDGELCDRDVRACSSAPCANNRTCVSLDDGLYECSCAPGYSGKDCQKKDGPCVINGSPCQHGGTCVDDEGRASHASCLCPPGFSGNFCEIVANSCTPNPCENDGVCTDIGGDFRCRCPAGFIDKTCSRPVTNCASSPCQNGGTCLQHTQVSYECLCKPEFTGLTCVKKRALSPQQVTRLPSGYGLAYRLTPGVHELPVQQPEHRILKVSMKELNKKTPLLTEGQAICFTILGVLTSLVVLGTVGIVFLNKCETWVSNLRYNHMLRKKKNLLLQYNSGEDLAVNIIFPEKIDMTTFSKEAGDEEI

log2 fold change, inactive:
DDB1 isoform 2 (UniProt Q16531) -0.12
CTNNBL1 (UniProt Q8WYA6) -0.068
EDRF1 (UniProt Q3B7T1) -0.103
CWF19L2 (UniProt Q2TBE0) -0.001
DNAJC24 (UniProt Q6P3W2) -0.169
FAM160A2 isoform 2 (UniProt Q8N612) 0.068
CYP24A1 (UniProt Q07973) 0.109
DNAH5 (UniProt Q8TE73) 0.029
DERPC (UniProt P0CG12) -0.045
ENTPD7 (UniProt Q9NQZ7) -0.138
EIF2AK3 (UniProt Q9NZJ5) 0.097
CTSS (UniProt P25774) -0.089
EEF2K (UniProt O00418) 0.012
EHBP1 (UniProt Q8NDI1) -0.14
DCAF4 (UniProt Q8WV16) -0.094
FAM117B (UniProt Q6P1L5) 0.105
DLK1 (UniProt P80370) -0.203
ELF1 (UniProt P32519) -0.18
DOLPP1 (UniProt Q86YN1) -0.007
DNM2 isoform 4 (UniProt P50570) 0.06
DNAH10 (UniProt Q8IVF4) 0.172
DCAF12 (UniProt Q5T6F0) 0.055
